Test [1] is described as follows: qHTS assay to identify small molecule antagonists of the estrogen related receptor (ERR) signaling pathway from Tox21 library - cell viability counter screen (AID 1224834). Also: nearly all actives have a fitted effect of over 30% in size. An outline of the steps: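 CellTiter-Fluor fluorescence, read after 30 min at 37 C, measures viability of ERR cells. Cells plated at 2,000/well and incubated 6 h before pin-tool compound addition, then exposed 17.5 hours at 37 C.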

Test [2] has as its target Luciferin 4-monooxygenase (Photinus pyralis) (UniProt P08659). Description: qHTS assay to identify small molecule inhibitors of firefly luciferase (AID 1224835). Also: nearly all actives have a fitted effect of over 25% in size. The gist of the method: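 Biochemical qHTS: compounds run as interplate titrations against purified firefly enzyme, with D-luciferin and ATP each at its KM concentration. Light output recorded by CCD imaging.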
For orientation: qHTS replaces the single test concentration by a dilution series.

Test [3] is described as follows: qHTS assay to identify small molecule agonists of the constitutive androstane receptor (CAR) signaling pathway - cell viability counter screen (AID 1224836). Also: nearly all actives have a fitted effect of over 45% in size. An outline of the steps:
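HepG2 cells stably carrying hCAR and a CYP2B6-2.2kb reporter were plated 4 h, then given compounds at 15 concentrations plus PK11195 (final 0.75 uM). After 23 h at 37 C, viability was read by CellTiter-Fluor fluorescence.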

The nature of test [4]: qHTS assay to identify small molecule antagonists of the constitutive androstane receptor (CAR) signaling pathway - cell viability counter screen (AID 1224837). Also: nearly all actives have a fitted effect of over 45% in size. An outline of the steps:
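Cytotoxicity counter-screen: CellTiter-Fluor fluorescence after 23 h compound exposure (15-point qHTS) in double-stable HepG2-CYP2B6-hCAR cells, with 50 nM CITCO added.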

Test [5] addresses Nuclear receptor subfamily 1 group I member 3 (Homo sapiens) (UniProt Q14994). Description: qHTS assay to identify small molecule antagonists of the constitutive androstane receptor (CAR) signaling pathway (AID 1224838). Also: nearly all actives have a fitted effect of over 40% in size. An outline of the steps:
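Antagonism measured as luciferase signal (ONE-Glo, 30 min, room temperature) in CAR-stimulated cells: HepG2-CYP2B6-hCAR double-stable line exposed 24 hr at 37 C to compound in a 15-point series plus 50 nM CITCO.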

The nature of test [6]: qHTS assay to identify small molecule antagonists of the estrogen related receptor signaling pathway with the pleiotropic PPARgamma coactivator (PGC) from Tox21 10K library - cell viability counter screen (AID 1224840; active = well fitted cell-killing curve with a large enough effect in the repeat runs, not every such curve was filed as active; also: nearly all actives have a fitted effect of over 40% in size). An outline of the steps: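 Counter-screen for cytotoxicity: after 17.5 h compound exposure at 37 C, CellTiter-Fluor reagent added to PGC/ERR cells for 30 min and fluorescence read. Cells were seeded at 2,000 per well 6 h before dosing.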

The target of test [7] is Thyrotropin receptor (Homo sapiens) (UniProt P16473). The experiment in a line: qHTS assay to identify small molecule agonists of the thyroid stimulating hormone receptor (TSHR) signaling pathway (AID 1224843; calls by dose curve; also: nearly all actives have a fitted effect of over 45% in size; also: potency is read from the fitted curve at half-maximal effect). The gist of the method:
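Agonist-mode screen: TSHR HEK293 cells received test chemicals for half an hour at room temperature, then HTRF cAMP detection reagents for one hour prior to fluorescence measurement. Each chemical ran as a 15-concentration series, triplicated.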

Test [8] in a line: qHTS assay to identify small molecule agonists of H2AX (AID 1224845; active = well fitted activation curve with a large enough effect in the signal ratio in the repeat runs, not every such curve was filed as active; the % refers to the signal ratio). An outline of the steps:
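Wild-type CHO-K1 cells, plated overnight, exposed 3hr at 37C to 15 concentrations (0.76% DMSO final). Lysed, then HTRF anti-pH2AX (S139) cryptate and anti-H2AX-d2 antibodies, 24 hr room temperature; 665/620 nm emission read.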

The nature of test [9]: qHTS assay to identify small molecule agonists of the hypoxia (HIF-1) signaling pathway (AID 1224846; active = well fitted activation curve with a large enough effect in the signal ratio in the repeat runs, not every such curve was filed as active; the % refers to the signal ratio). An outline of the steps:
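Compounds added to ME-180 cells carrying hypoxia-response-element beta-lactamase reporter (0.5% dialyzed FBS, 5 h preplating), 17 h at 37C; agonist activity detected by CCF4-AM B/G FRET read-out.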

Test [10] is described as follows: qHTS RealTime-Glo MT Cell Viability Assay in HepG2 cells - 24 hour (AID 1224867). Also: nearly all actives have a fitted effect of over 50% in size. Also: potency is read from the fitted curve at half-maximal effect. The gist of the method:
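HepG2 cells were seeded at 600 cells/well together with NanoLuc luciferase and a cell-permeant prosubstrate, preincubated 5 h at 37 C/5% CO2, then pin-dosed with compounds in DMSO. Nonlytic luminescence from viable cells was read at each time point.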

Test [11] can be described thus: qHTS RealTime-Glo MT Cell Viability Assay in HEK293 cells - 32 hour (AID 1224868). Also: nearly all actives have a fitted effect of over 50% in size. Also: potency is read from the fitted curve at half-maximal effect. An outline of the steps:
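HEK293 cells were seeded at 600 cells/well together with NanoLuc luciferase and cell-permeant prosubstrate, preincubated 5 h at 37 C/5% CO2, then given compound in DMSO by pintool. Luminescence from viable-cell prosubstrate reduction was read repeatedly over 40 h.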

Test [12] in a line: A CellTox Green Cytotoxicity Assay to monitor cytotoxicity in HEK293 cells - 0 hour (AID 1224869). Also: nearly all actives have a fitted effect of over 50% in size. The gist of the method: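 Fluorescence from a DNA-binding dye excluded by viable cells was measured repeatedly in the same HEK293 wells (600 cells/well) during continuous compound exposure at 37 C. Each assay gives one read point: 0, 8, 16, 24, 32 or 40 h.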
The nature of test [13]: qHTS RealTime-Glo MT Cell Viability Assay in HepG2 cells - 40 hour (AID 1224870). Also: nearly all actives have a fitted effect of over 50% in size. An outline of the steps: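 HepG2 cells (600/well) mixed with RealTime-Glo MT reagent, settled 5 h at 37 C/5% CO2 before compound addition. Nonlytic NanoLuc luminescence from viable-cell prosubstrate reduction read repeatedly during 40 h treatment at 37 C.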
A short description of test [14]: qHTS assay to identify small molecule antagonists of the estrogen related receptor signaling pathway with the pleiotropic PPARgamma coactivator (PGC) from Tox21 10K library (AID 1224841; call rule not given here). An outline of the steps:
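Luminescence (One-Glo, 30 min at room temperature) after 18 h compound treatment at 37 C of PGC/ERR reporter cells plated at 2,000 cells/well and settled 6 h beforehand.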

A short description of test [15]: qHTS assay to identify small molecule agonists of the estrogen related receptor signaling pathway with the pleiotropic PPARgamma coactivator (PGC) from Tox21 10K library (AID 1224842). Also: nearly all actives have a fitted effect of over 15% in size. The gist of the method: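 PGC/ERR reporter cell line, 2,000 cells per well, incubated 6 h at 37 C before 23 nL compound in DMSO was added. After 18 h at 37 C, One-Glo luminescence read following 30 min at room temperature.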

The nature of test [16]: qHTS assay to identify small molecule agonists of the hypoxia (HIF-1) signaling pathway - cell viability counter screen (AID 1224844; calls by dose curve; also: nearly all actives have a fitted effect of over 50% in size). The gist of the method: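 Cytotoxicity measured by CellTiter-Glo ATP luminescence in the wells also read for beta-lactamase signal. Cells were HRE-bla ME-180 (2,000/well, 0.5% dialyzed FBS), exposed to compounds for 17 h at 37C.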
The nature of test [17]: qHTS assay to identify small molecule antagonists of the estrogen related receptor (ERR) signaling pathway from Tox21 library (AID 1224848). Also: nearly all actives have a fitted effect of over 50% in size. The gist of the method:
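Quantitative high-throughput format: ERR reporter cells (2,000/well) pre-incubated 6 h, treated 18 h at 37 C with compounds in DMSO alongside positive and negative controls, then read by ONE-Glo luminescence.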

Test [18] in a line: qHTS assay to identify small molecule agonists of the estrogen related receptor (ERR) signaling pathway from Tox21 library (AID 1224849; calls by dose curve; also: nearly all actives have a fitted effect of over 15% in size). As to conditions: ERR reporter cell line, ONE-Glo luciferase, 18 h. The gist of the method:
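Luminescent agonist read-out (One-Glo, 30-minute room-temperature incubation) following 18-hour compound treatment at 37 C of the ERR cell line, which had been plated 6 hours before dosing.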

A short description of test [19]: qHTS assay to identify small molecule agonists of H2AX - cell viability counter screen (AID 1224847; calls by dose curve; also: top concentration of the series differs between compounds; nearly all actives have a fitted effect of over 30% in size). An outline of the steps: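 Wild-type CHO-K1 cells (10% FBS medium) were plated overnight at 37C, exposed to compounds at 15 concentrations for 3 hr at 37C (0.76% DMSO final), and viability was read as CellTiter-Glo luminescence after 30 min at room temperature.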

In test [20] the target is Nuclear receptor subfamily 1 group I member 3 (Homo sapiens) (UniProt Q14994). Description: qHTS assay to identify small molecule agonists of the constitutive androstane receptor (CAR) signaling pathway (AID 1224839). Also: nearly all actives have a fitted effect of over 15% in size. The gist of the method: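 HepG2 cells stably expressing hCAR and a CYP2B6-2.2kb luciferase reporter were treated with compounds at 15 concentrations plus 0.75 uM PK11195 (final) for 24 h at 37 C; luminescence was read after ONE-Glo addition.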
Sequence of Nuclear receptor subfamily 1 group I member 3 (Homo sapiens) (Q14994 whole entry, looked up): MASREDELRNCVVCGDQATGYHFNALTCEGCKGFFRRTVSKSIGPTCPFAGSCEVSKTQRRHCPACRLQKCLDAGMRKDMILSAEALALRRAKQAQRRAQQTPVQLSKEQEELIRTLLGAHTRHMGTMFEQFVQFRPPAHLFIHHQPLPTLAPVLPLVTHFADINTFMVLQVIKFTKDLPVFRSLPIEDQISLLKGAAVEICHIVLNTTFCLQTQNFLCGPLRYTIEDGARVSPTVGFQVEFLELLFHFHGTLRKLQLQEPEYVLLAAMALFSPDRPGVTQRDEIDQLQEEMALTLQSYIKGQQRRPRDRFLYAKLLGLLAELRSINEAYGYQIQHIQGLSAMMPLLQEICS

Unmarked numbers belong to inactive results. Records with an inconclusive call do not appear. The source made the active and inactive calls. Unless noted, calls follow the shape of the dose curve; as a rule, active = well fitted curve in the direction sought with a large enough effect in the repeat runs; inconclusive = weak or mixed curves; inactive = no such curve, though single readings can be large; an effect the other way counts as inactive or inconclusive.
% is scaled to controls: 0 for no effect and ±100 for the full control effect.

Sequence of Luciferin 4-monooxygenase (Photinus pyralis) (P08659 whole entry, looked up): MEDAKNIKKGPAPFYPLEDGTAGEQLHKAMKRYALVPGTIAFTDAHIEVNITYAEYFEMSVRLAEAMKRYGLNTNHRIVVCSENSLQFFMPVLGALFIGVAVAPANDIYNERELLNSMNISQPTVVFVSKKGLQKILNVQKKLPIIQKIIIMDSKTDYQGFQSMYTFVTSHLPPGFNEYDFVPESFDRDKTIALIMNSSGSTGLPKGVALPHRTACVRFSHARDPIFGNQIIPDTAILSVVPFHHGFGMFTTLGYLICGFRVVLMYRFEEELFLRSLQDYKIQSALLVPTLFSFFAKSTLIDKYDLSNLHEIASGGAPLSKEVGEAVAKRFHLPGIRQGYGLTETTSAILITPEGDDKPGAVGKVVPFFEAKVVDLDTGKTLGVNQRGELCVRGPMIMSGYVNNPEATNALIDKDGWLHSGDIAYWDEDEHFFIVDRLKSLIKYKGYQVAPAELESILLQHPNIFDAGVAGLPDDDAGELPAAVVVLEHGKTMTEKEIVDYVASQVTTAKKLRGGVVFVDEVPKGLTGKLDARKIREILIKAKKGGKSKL
Sequence of Thyrotropin receptor (Homo sapiens) (P16473 whole entry, looked up): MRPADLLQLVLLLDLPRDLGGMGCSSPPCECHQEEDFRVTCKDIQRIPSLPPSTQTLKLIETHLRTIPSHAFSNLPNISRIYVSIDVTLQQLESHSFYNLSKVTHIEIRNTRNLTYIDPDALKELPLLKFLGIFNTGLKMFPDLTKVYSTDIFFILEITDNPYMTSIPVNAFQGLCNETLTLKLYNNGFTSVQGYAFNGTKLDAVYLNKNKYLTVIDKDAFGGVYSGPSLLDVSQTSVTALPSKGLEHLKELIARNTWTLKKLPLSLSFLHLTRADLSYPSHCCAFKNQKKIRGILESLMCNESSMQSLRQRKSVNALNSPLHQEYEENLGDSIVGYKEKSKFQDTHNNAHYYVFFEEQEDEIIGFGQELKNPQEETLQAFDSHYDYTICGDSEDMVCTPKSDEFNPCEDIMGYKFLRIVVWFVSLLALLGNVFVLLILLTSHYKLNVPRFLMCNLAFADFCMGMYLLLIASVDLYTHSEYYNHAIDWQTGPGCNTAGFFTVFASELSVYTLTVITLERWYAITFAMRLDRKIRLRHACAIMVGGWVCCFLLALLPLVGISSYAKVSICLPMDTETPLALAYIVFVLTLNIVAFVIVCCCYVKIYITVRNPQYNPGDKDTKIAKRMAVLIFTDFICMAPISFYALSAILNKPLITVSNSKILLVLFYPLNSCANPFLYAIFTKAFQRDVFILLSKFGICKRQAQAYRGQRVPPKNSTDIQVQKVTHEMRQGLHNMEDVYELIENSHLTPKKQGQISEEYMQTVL

`FC(F)(F)c1cccc(Cl)c1`: the Potency result in test [1], in test [2], in test [3], in test [4], in test [5] and in test [6] was “inactive” throughout. Also, the Potency result in [7], in [8], in test [9], in test [10], in [11] and in [12] was “inactive” throughout. In addition, the Potency result in test [13] was “inactive”.
Regarding `Cc1c(C)c2c(c(C)c1OC(=O)c1cccnc1)CC[C@@](C)(CCC[C@H](C)CCC[C@H](C)CCCC(C)C)O2`, the Potency result in [1], in test [2], in test [3], in test [4], in test [6] and in test [14] was “inactive” in each case. For the same compound, the Potency entry in test [15], in test [7], in [16], in test [8], in [9] and in test [17] was “inactive” in each case. For the same compound, the Potency entry in test [10], in test [11], in [12] and in test [13] was “inactive” throughout. Also, the activity change, positive = activation in test [18] (at 42.5 µM (top of the series)) is 3.86%.
As for `NC(=S)NC(N)=S`, the Potency entry in test [1], in test [2], in test [3], in [4], in test [5] and in test [6] was “inactive” throughout. The Potency entry in [7], in test [8], in [9], in test [19], in test [10] and in test [11] was “inactive” in each case. Moreover, the Potency entry in test [12] and in [13] was “inactive” in each case.
Consider `CCOC(=O)Cn1cccc1-c1nc(-c2ccc(OC)cc2)c(-c2ccc(OC)cc2)s1`, for which the Potency entry in [1], in test [2], in [3], in test [4], in test [5] and in test [6] was “inactive” each time. Also, the Potency result in test [16], in test [19], in test [11] and in [12] was “inactive” in each case.
For `S=c1nccc[nH]1`, the Potency entry in [1], in test [2], in test [3], in test [4], in test [20] and in [6] was “inactive” in each case. The Potency entry in test [14], in test [15], in test [16], in [8], in [9] and in test [19] was “inactive” in each case. The Potency entry in test [17], in [10], in [11] and in test [12] was “inactive” in each case. The activity change, positive = activation in [18] (at 92.4 µM (top of the series)) was -6.52%.
For the compound `CC[N+](CC)(CC)CCOC(=O)C(C1CCCC1)C1CCCC1`, the Potency result in test [1], in test [2], in [3], in test [4], in [6] and in test [15] was “inactive” throughout. Further, the Potency entry in test [16], in [8], in [9], in [19], in [10] and in [12] was “inactive” throughout. In [13], the Potency result was “inactive”. The activity change, positive = activation in [18] (at 42.5 µM (top of the series)) was -21.2%.
`CC1(C)CCC[C@]2(C)[C@H]3CC(=O)O[C@]3(C)CC[C@@H]12`: the Potency result in test [1], in test [2], in test [3], in [4], in [5] and in [6] was “inactive” each time. The Potency result in test [16], in test [9], in test [10], in test [11], in test [12] and in [13] was “inactive” in each case. For the same compound, in test [7], the Potency was 19.3 µM (active).
`CCCCC(CC)CN1CN(CC(CC)CCCC)CC(C)(N)C1` (centres undefined): the Potency result in test [1], in [2], in [3], in [4], in [6] and in test [14] was “inactive” throughout. Also, the Potency entry in test [15] and in test [12] was “inactive” in each case. Further, in test [18] (at 42.5 µM (top of the series)), the activity change, positive = activation is -16.4%. Moreover, the Potency in [10] is 16.9 µM (active); in test [11], 8.49 µM (active).

The values are drawn from PubChem BioAssay (Tox21).
